Values joined by “and” are separate entries in the source; they are usually repeats but may differ in a detail not shown here. Equal entries are not always repeated. About 2,000 (36%) of roughly 5,500 compounds were called active. Roughly 18% stayed inconclusive and do not appear here. No stated cut-off is given here; in the data, active means normalized growth mostly below about 0.91 (no sharp cut-off); inconclusive means no clear call, values can overlap the other calls; inactive means mostly above about 0.92. This is one part of the list.
Experiment: chemical genetic growth profiling, strain panel (AID 1159580);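 further: tested at 20 µM; growth read once vehicle control cultures reached saturation at 30 °C; 1 = growth at the plate median or of vehicle wells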
Conditions: growth OD

Measured: normalized growth

COc1cc(OC)c2c(=O)cc(-c3ccccc3)oc2c1
active: S. cerevisiae deletion strains, locus YDL074C, strain BRE1, stronger effect = lower value 0.764 | S. cerevisiae deletion strains, locus YDL134C, strain PPH21, stronger effect = lower value 0.886 | S. cerevisiae deletion strains, locus YDL192W, strain arf1, stronger effect = lower value 0.914 | S. cerevisiae deletion strains, locus YDR162C, strain NBP2, stronger effect = lower value 0.752 | S. cerevisiae deletion strains, locus YDR318W, strain mcm21, stronger effect = lower value 0.868 | S. cerevisiae deletion strains, locus YDR502C, strain sam2, stronger effect = lower value 0.907 | S. cerevisiae deletion strains, locus YER167W, strain BCK2, stronger effect = lower value 0.899 | S. cerevisiae deletion strains, locus YGL086W, strain mad1, stronger effect = lower value 0.924 | S. cerevisiae deletion strains, locus YGL248W, strain PDE1, stronger effect = lower value 0.866 | S. cerevisiae deletion strains, locus YGR078C, strain PAC10, stronger effect = lower value 0.805 | S. cerevisiae deletion strains, locus YGR135W, strain pre9, stronger effect = lower value 0.819 | S. cerevisiae deletion strains, locus YGR229C, strain SMI1, stronger effect = lower value 0.664 | S. cerevisiae deletion strains, locus YHR079C, strain IRE1 (second series), stronger effect = lower value 0.895 | S. cerevisiae deletion strains, locus YKR001C, strain vps1, stronger effect = lower value 0.839 | S. cerevisiae deletion strains, locus YLR039C, strain RIC1, stronger effect = lower value 0.644 | S. cerevisiae deletion strains, locus YLR268W, strain sec22, stronger effect = lower value 0.877 | S. cerevisiae deletion strains, locus YLR342W, strain FKS1 (second series), stronger effect = lower value 0.71 | S. cerevisiae deletion strains, locus YLR418C, strain cdc73, stronger effect = lower value 0.685 | S. cerevisiae deletion strains, locus YML032C, strain rad52, stronger effect = lower value 0.757 | S. cerevisiae deletion strains, locus YMR223W, strain ubp8, stronger effect = lower value 0.875 | S. cerevisiae deletion strains, locus YMR263W, strain SAP30, stronger effect = lower value 0.871 | S. cerevisiae deletion strains, locus YNL233W, strain BNI4, stronger effect = lower value 0.846 | S. cerevisiae deletion strains, locus YNL307C, strain MCK1, stronger effect = lower value 0.533 | S. cerevisiae deletion strains, locus YNR052C, strain pop2, stronger effect = lower value 0.902 | S. cerevisiae deletion strains, locus YOL006C, strain TOP1, stronger effect = lower value 0.472 | S. cerevisiae deletion strains, locus YOR184W, strain ser1, stronger effect = lower value 0.792 | S. cerevisiae deletion strains, locus YPR163C, strain tif3, stronger effect = lower value 0.785 | S. cerevisiae deletion strains, strain wtn01, stronger effect = lower value 0.868
inactive: S. cerevisiae deletion strains, locus YAL013W, strain DEP1, stronger effect = lower value 0.912 | S. cerevisiae deletion strains, locus YBR021W, strain FUR4, stronger effect = lower value 0.978 | S. cerevisiae deletion strains, locus YBR229C, strain ROT2, stronger effect = lower value 0.949 | S. cerevisiae deletion strains, locus YCL029C, strain bik1, stronger effect = lower value 0.957 | S. cerevisiae deletion strains, locus YDL035C, strain GPR1, stronger effect = lower value 0.864 | S. cerevisiae deletion strains, locus YDL101C, strain DUN1, stronger effect = lower value 0.925 | S. cerevisiae deletion strains, locus YDL185W, strain tfp1, stronger effect = lower value 0.951 | S. cerevisiae deletion strains, locus YDR101C, strain arx1, stronger effect = lower value 0.936 | S. cerevisiae deletion strains, locus YDR150W, strain NUM1, stronger effect = lower value 0.949 | S. cerevisiae deletion strains, locus YDR388W, stronger effect = lower value 0.951 | S. cerevisiae deletion strains, locus YEL061C, strain CIN8, stronger effect = lower value 0.941 | S. cerevisiae deletion strains, locus YER110C, stronger effect = lower value 0.914 | S. cerevisiae deletion strains, locus YER155C, strain BEM2, stronger effect = lower value 0.951 | S. cerevisiae deletion strains, locus YGL078C, strain dbp3, stronger effect = lower value 0.961 | S. cerevisiae deletion strains, locus YGR252W, strain gcn5, stronger effect = lower value 0.793 | S. cerevisiae deletion strains, locus YHR079C, strain IRE1, stronger effect = lower value 0.925 | S. cerevisiae deletion strains, locus YHR094C, strain hxt1, stronger effect = lower value 0.96 | S. cerevisiae deletion strains, locus YHR129C, strain ARP1, stronger effect = lower value 0.934 | S. cerevisiae deletion strains, locus YHR200W, strain rpn10, stronger effect = lower value 0.929 | S. cerevisiae deletion strains, locus YIL066C, strain RNR3, stronger effect = lower value 0.912 | S. cerevisiae deletion strains, locus YIL073C, strain SPO22, stronger effect = lower value 0.844 | S. cerevisiae deletion strains, locus YIL125W, strain kgd1, stronger effect = lower value 0.975 | S. cerevisiae deletion strains, locus YIR030C, strain dcg1, stronger effect = lower value 0.95 | S. cerevisiae deletion strains, locus YJL134W, strain LCB3, stronger effect = lower value 0.948 | S. cerevisiae deletion strains, locus YJL168C, strain set2, stronger effect = lower value 0.944 | S. cerevisiae deletion strains, locus YJL187C, strain SWE1 (second series), stronger effect = lower value 0.879 | S. cerevisiae deletion strains, locus YJR043C, strain POL32, stronger effect = lower value 0.894 | S. cerevisiae deletion strains, locus YJR066W, strain TOR1, stronger effect = lower value 0.872 | S. cerevisiae deletion strains, locus YJR075W, strain HOC1, stronger effect = lower value 0.884 | S. cerevisiae deletion strains, locus YKL009W, strain mrt4, stronger effect = lower value 0.906 | S. cerevisiae deletion strains, locus YKL068W, stronger effect = lower value 0.967 | S. cerevisiae deletion strains, locus YKL085W, strain MDH1 (second series), stronger effect = lower value 0.963 | S. cerevisiae deletion strains, locus YKL085W, strain MDH1, stronger effect = lower value 0.963 | S. cerevisiae deletion strains, locus YKL190W, strain CNB1, stronger effect = lower value 0.948 | S. cerevisiae deletion strains, locus YLR058C, strain SHM2, stronger effect = lower value 0.913 | S. cerevisiae deletion strains, locus YLR102C, strain apc9, stronger effect = lower value 0.958 | S. cerevisiae deletion strains, locus YLR113W, strain HOG1, stronger effect = lower value 0.952 | S. cerevisiae deletion strains, locus YLR262C, strain YPT6, stronger effect = lower value 0.652 | S. cerevisiae deletion strains, locus YLR330W, strain CHS5, stronger effect = lower value 0.929 | S. cerevisiae deletion strains, locus YLR371W, strain rom2, stronger effect = lower value 0.959 | S. cerevisiae deletion strains, locus YML016C, strain PPZ1, stronger effect = lower value 0.929 | S. cerevisiae deletion strains, locus YML124C, strain tub3, stronger effect = lower value 0.952 | S. cerevisiae deletion strains, locus YMR078C, strain ctf18, stronger effect = lower value 0.912 | S. cerevisiae deletion strains, locus YMR307W, strain GAS1, stronger effect = lower value 0.625 | S. cerevisiae deletion strains, locus YNL067W, strain RPL9B, stronger effect = lower value 0.889 | S. cerevisiae deletion strains, locus YNL128W, strain TEP1, stronger effect = lower value 0.939 | S. cerevisiae deletion strains, locus YNL153C, strain GIM3, stronger effect = lower value 0.924 | S. cerevisiae deletion strains, locus YNL183C, strain NPR1, stronger effect = lower value 0.88 | S. cerevisiae deletion strains, locus YNL250W, strain rad50, stronger effect = lower value 0.923 | S. cerevisiae deletion strains, locus YNL271C, strain bni1, stronger effect = lower value 0.943 | S. cerevisiae deletion strains, locus YNL298W, strain CLA4, stronger effect = lower value 0.941 | S. cerevisiae deletion strains, locus YNL322C, strain KRE1, stronger effect = lower value 0.946 | S. cerevisiae deletion strains, locus YOL012C, strain htz1 0.858 | S. cerevisiae deletion strains, locus YOL147C, strain pex11, stronger effect = lower value 0.944 | S. cerevisiae deletion strains, locus YOR061W, strain CKA2, stronger effect = lower value 0.941 | S. cerevisiae deletion strains, locus YOR069W, strain VPS5, stronger effect = lower value 0.95 | S. cerevisiae deletion strains, locus YOR136W, strain idh2, stronger effect = lower value 0.965 | S. cerevisiae deletion strains, locus YOR144C, strain elg1, stronger effect = lower value 0.949 | S. cerevisiae deletion strains, locus YOR231W, strain MKK1, stronger effect = lower value 0.925 | S. cerevisiae deletion strains, locus YOR316C, strain cot1, stronger effect = lower value 0.943 | S. cerevisiae deletion strains, locus YPL055C, strain LGE1, stronger effect = lower value 0.83 | S. cerevisiae deletion strains, locus YPL241C, strain CIN2, stronger effect = lower value 0.946 | S. cerevisiae deletion strains, locus YPL256C, strain CLN2, stronger effect = lower value 0.911 | S. cerevisiae deletion strains, locus YPR119W, strain clb2, stronger effect = lower value 0.945 | S. cerevisiae deletion strains, locus YPR141C, strain kar3, stronger effect = lower value 0.967 | S. cerevisiae deletion strains, locus YPR167C, strain met16, stronger effect = lower value 0.951 | S. cerevisiae strains, strain wild type, stronger effect = lower value 0.905
0.718 (active) and 0.911 (inactive): S. cerevisiae deletion strains, locus YHR030C, strain SLT2, stronger effect = lower value
0.51 (active) and 0.918 (inactive): S. cerevisiae deletion strains, locus YJL095W, strain BCK1, stronger effect = lower value

— PubChem BioAssay AID1159580 (chemical genetic matrix, 2015)
